Data reported in PubChem BioAssay AID1851 (National Center for Advancing Translational Sciences (NCATS), 2009).
The whole screen tested about 16,000 compounds, of which about 5,100 (32%) were called active. About 25% were inconclusive and are not listed. Some of the results follow. A number with no mark means an inactive call. The call rests on the fitted dose curve; in most records, active means well fitted curve in the direction sought with a large enough effect; inconclusive means small, poorly fitted or top-dose-only effect, or effect the other way; inactive means no such curve, though single readings can be large or run the other way.

The compounds below were run against Cytochrome P450 3A4 (Homo sapiens) (UniProt P08684) (assay: Cytochrome panel assay with activity outcomes). Conditions: recombinant CYP, pro-luciferin dealkylation, luminescence, p450-cyp3a4; series mostly up to 57.1 µM.
On the % scale 0 is the no-effect control and ±100 the full control effect.

Chain of Cytochrome P450 3A4 (Homo sapiens) (P08684 whole entry, looked up): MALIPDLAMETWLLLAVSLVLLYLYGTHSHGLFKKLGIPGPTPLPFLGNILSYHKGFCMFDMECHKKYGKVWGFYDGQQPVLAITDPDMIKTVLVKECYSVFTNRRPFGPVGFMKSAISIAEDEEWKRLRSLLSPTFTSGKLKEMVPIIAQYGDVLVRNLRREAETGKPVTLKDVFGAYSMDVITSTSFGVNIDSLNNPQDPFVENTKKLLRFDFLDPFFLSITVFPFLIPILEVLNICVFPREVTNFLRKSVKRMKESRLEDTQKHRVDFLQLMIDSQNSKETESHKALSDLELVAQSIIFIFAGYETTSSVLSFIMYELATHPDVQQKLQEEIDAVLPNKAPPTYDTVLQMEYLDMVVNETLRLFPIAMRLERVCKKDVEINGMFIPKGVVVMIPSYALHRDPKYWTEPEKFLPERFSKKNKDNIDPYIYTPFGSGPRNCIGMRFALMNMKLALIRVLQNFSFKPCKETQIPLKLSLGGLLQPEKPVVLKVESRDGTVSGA

Compound | activity, negative = inhibition | AC50
COc1cc(COc2cc(N)c(Cl)cc2C(=O)CCC2CCN(CCNS(C)(=O)=O)CC2)cc(OC)c1 | – | 2 µM (active)
COC(=O)c1ccc(OCC2c3cc(OC)c(OC)cc3CCN2C(=O)C2CC2)cc1 (stereo not given) | – | 17.8 µM (active)
CCn1cc(C(=O)O)c(=O)c2cc(F)c(N3CCN[C@@H](C)C3)c(F)c21 | – | inactive
O=C(c1ccc(S(=O)(=O)N2CCCCCC2)cc1)N1CCC(CN2C(=O)c3cccc4cccc(c34)C2=O)CC1 | – | inactive
O=C(c1cnccn1)N1CCC2(CCCN(c3ncccn3)C2)CC1 | – | inactive
C[C@H]1CN(CCO)CCN1c1ccccc1 | 14.2% [at 11.4 µM] | –
CC1(O)CC(=O)N(c2ccccc2)O1 (stereo not given) | 1.65% [at 2.29 µM] | –
N#CCCn1c(=O)cnc2cnc(Oc3ccccc3)nc21 | – | inactive
CCn1c(CCNC(=O)c2ccccc2Cl)n[nH]c1=S | – | inactive
c1cnc(Nc2nc(-c3ccc4ccccc4c3)cs2)nc1 | – | inactive
COc1ccc(C(=O)N2CCC3(CCN(C(=O)Nc4cccc(F)c4)CC3)CC2)cc1 | – | inactive
Cn1ncc2c(NCCc3ccccc3)nc(Cl)nc21 | – | 2 µM (active)
CC(C)[C@@H]1NC(=O)[C@H](CCCCN)NC(=O)[C@H](Cc2c[nH]c3ccccc23)NC(=O)[C@H](Cc2ccc(O)cc2)NC(=O)[C@H](C)N(C)C(=O)[C@H](Cc2ccccc2)NC1=O | – | 3.98 µM (active)
O=S(=O)(c1ccccc1)N1CN2CN(C1)CN(S(=O)(=O)c1ccccc1)C2 | -1.65% [at 11.4 µM] | –
Cc1cccc2c1OCC/C2=N\NC(=O)COc1ccccc1 | – | 15.8 µM (active)
O=C(CNS(=O)(=O)c1ccc(Br)s1)N1CCC(N2CCCCC2)CC1 | – | inactive
COc1ccc(/C=C/C(=O)c2ccoc2)cc1 | – | inactive
COCCn1c(=O)c(-c2cccc(C#N)c2)nc2cnc(N(C)C)nc21 | – | inactive
CS/C(N)=N/N=C/c1ccc([N+](=O)[O-])cc1 | – | inactive
COc1cccc([C@@H]2Oc3ccc(OC)cc3/C(=N/OC[C@@H](O)COCc3ccco3)[C@@H]2O)c1 | – | 3.16 µM (active)
Cc1ccc(S(=O)(=O)NC(CC(C)C)C(=O)Oc2ccc3c4c(c(=O)oc3c2)CCC4)cc1 (stereo not given) | – | 14.1 µM (active)
CCC1(C)CC(CCNS(=O)(=O)c2ccc(C)cc2)(c2ccc(C)cc2)CCO1 (stereo not given) | – | 3.55 µM (active)
CC(C)n1nnnc1-c1cc(Cl)cc(Cl)c1 | 11.3% [at 2.29 µM] | –
O=c1c(-c2ccccc2)nc2cnc(N3CCOCC3)nc2n1Cc1cccs1 | – | inactive
O=C(N/N=C/c1cccc(OC2CSC2)c1)c1ccccc1O | -1.49% [at 2.29 µM] | –

Compound | activity, negative = inhibition | AC50
CCOc1cc(CNCCc2ccc(S(N)(=O)=O)cc2)ccc1OCc1ccc(Cl)cc1 | – | 0.398 µM (active)
O=C(Nc1ccc2oc(-c3ccccc3F)nc2c1)c1ccc2c(c1)OCCO2 | – | 3.16 µM (active)
COc1ccccc1CC(=O)O/N=C(\N)Cc1cccc2ccccc12 | – | 15.8 µM (active)
O=c1cnc2cncnc2n1Cc1ccccc1Cl | – | inactive
O=C(NCC(c1cccs1)N1CCOCC1)c1ccco1 (stereo not given) | – | inactive
Cc1ccccc1-c1cc(NCc2cccnc2)ncn1 | – | 10 µM (active)
O=C(Nc1ncc(Cc2ccccc2)s1)C1COc2ccccc2O1 (stereo not given) | – | inactive
COc1ccc(NS(=O)(=O)c2cc(-c3nnnn3C)ccc2OC)cc1 | -15.9% [at 11.4 µM] | –
C=CC[C@@H]1C=C[C@H](O/N=C(\C)CCN2CCCc3nc(C)c(C)cc32)[C@H](CO)O1 | – | 2.51 µM (active)
OC[C@@H](O)CN1CCN(c2ccccc2)CC1 | – | inactive
CN1CCN(c2ncc3nc(-c4cccs4)c(=O)n(Cc4cccs4)c3n2)CC1 | – | 10 µM (active)
O=C(Nc1ccc(-c2cc3ccccc3oc2=O)c(Cl)c1)c1cccnc1 | – | inactive
CN(C)CCCn1c2ccccc2c2cnccc21 | -22.2% [at 11.4 µM] | –
CCn1c(SCC(=O)c2ccc3ccccc3c2)nnc1-c1cccs1 | – | 3.98 µM (active)
CCCCOC(=O)c1ccc(O)cc1 | – | inactive
c1ccc(CCc2cccnc2)nc1 | -27.8% [at 11.4 µM] | –
CCOc1ccc(/C=C/C(=O)Nc2ccc(OC)cc2[N+](=O)[O-])cc1 | – | inactive
CN(C)N1C(N)=C(C#N)C(c2cccnc2)C2=C1CC(C)(C)CC2=O (stereo not given) | – | 2.24 µM (active)
CC1=CC2=NC(=O)CC(C)(C(=O)N(CC(=O)NC(C)(C)C)Cc3cccs3)N2C=C1 (stereo not given) | – | inactive
C[Si](C)(c1ccc(C(=O)O)cc1)c1ccc(C(=O)O)cc1 | -6.28% [at 11.4 µM] | –
Cc1cccc(C(=O)NC2CCN(C(=O)N3CCOCC3)CC2)c1 | – | inactive
CC(C)(C)c1ccc(OCC(=O)N/N=C/c2cc(Br)ccc2OC(=O)c2ccco2)cc1 | – | inactive
COc1ccc(NC(=O)COC(=O)c2c(-c3ccccc3)noc2C)cc1 | – | 7.08 µM (active)
CC(=O)c1sc(N)c(C(=O)OC(C)C)c1C | – | inactive
CCC(CC)C(=O)NCCN1CCN(C(=O)C(CC)CC)CC1 | 2.98% [at 2.29 µM] | –

Compound | activity, negative = inhibition | AC50
CN(C)c1ccc(-c2cncnc2NCCN2CCOCC2)cc1 | – | 3.16 µM (active)
COc1ccccc1CNc1cc(-c2ccccc2OC)ncn1 | – | 15.8 µM (active)
CC(C)(C)NC[C@@H](O)COc1ccccc1C1CCCC1 | – | inactive
Nc1ncnc2c([C@@H]3O[C@@H](CO)[C@H](O)[C@@H]3O)nsc12 | -0.156% [at 11.4 µM] | –
Cn1c(=S)c2[nH]c(SCc3cccnc3)nc2n(C)c1=O | – | 3.16 µM (active)
O=C(Nc1cc(C(F)(F)F)ccc1N1CCCCC1)c1ccc(Br)o1 | – | inactive
CC(CP(=O)(O)O)NC(=O)Cc1ccccc1 (stereo not given) | – | inactive
Fc1ccc(-c2cnc(-c3cccs3)o2)cc1 | – | inactive
O=C(O)CC[C@]1(C(=O)O)CCC(=O)c2ccccc21 | -0.615% [at 11.4 µM] | –
N#Cc1nc(-c2cccs2)oc1NCc1ccccc1 | – | 12.6 µM (active)
Cc1ccc(N=C/C(C(=O)C(F)(F)F)=C(\O)c2cccs2)cc1 | – | 12.6 µM (active)
COc1nc(Cl)nc(Cl)c1Cl (tested in a mixture with another compound) | 3.03% [at 11.4 µM] | –
O=C(c1ccc2c(=O)n(Cc3ccco3)c(=S)[nH]c2c1)N1CCN(c2ccccc2)CC1 | – | 6.31 µM (active)
O=C(c1cnccn1)N1CCC2(CCCN(Cc3nccs3)C2)CC1 | – | 12.6 µM (active)
COc1ccccc1CNc1ccnc(-c2ccccc2OC)n1 | – | 15.8 µM (active)
CCOc1c2ccc(C(=O)NCc3cc(C(F)(F)F)cc(C(F)(F)F)c3)cc2nn1C | – | 12.6 µM (active)
C[C@@H]1CCCC(CC(=O)O)(CC(=O)O)C1 | -9.8% [at 11.4 µM] | –
O=C(O)c1ccccc1C1c2ccccc2Oc2ccccc21 | 26.1% [at 11.4 µM] | –
COCCn1c(=O)c(C)nc2cnc(N(C)C)nc21 | – | inactive
COc1ccc(NC(=O)N2CCCC2C(=O)Nc2ccccc2)cc1 (stereo not given) | – | inactive
COc1ccc(-n2c(=O)c(C)nc3cncnc32)cc1 | – | 5.01 µM (active)
CCCc1nnc(NC(=O)CN2C(=O)C3C4C=CC(C4)C3C2=O)s1 (stereo not given) | – | 12.6 µM (active)
C[N+]1(CCC(=O)c2ccco2)CC2CCC(CC2)C1 (stereo not given) | 1.47% [at 11.4 µM] | –
CCC(=O)NCCNC(=O)c1c(SC)nsc1SC | – | inactive
O=C(/C=C/c1ccc(Cl)cc1)Nc1ccc(N2CCCCC2)cc1 | – | inactive

Compound | activity, negative = inhibition | AC50
CCOc1ccc(-n2ccnc2SCC(=O)Nc2nnc(C)s2)cc1 | – | 14.1 µM (active)
CCn1c(SC)nnc1C1CCN(S(=O)(=O)c2ccc(OC)cc2)CC1 | – | inactive
CCOC(=O)N1CCN(S(=O)(=O)Cc2ccccc2)CC1 | – | inactive
COc1ccc2cc3cc(C(=O)NCCN4CCN(c5ccccc5F)CC4)oc3nc2c1 | – | 14.1 µM (active)
O=C(Nc1ccccc1)N1CCC2(CC1)CCN(C(=O)c1csnn1)CC2 | – | inactive
CC1CCC(C(C)C)C(OCC(O)CN2CCN(Cc3ccccc3)CC2)C1 (stereo not given) | – | inactive
O=C(N/N=C1/C[C@@H](O)[C@@H](O)[C@@H]2[C@@H]3C(=O)N(Cc4ccccc4)C(=O)[C@H]3CC[C@@H]12)OCc1ccccc1 | -17.8% [at 11.4 µM] | –
COc1cccc(-c2nccc(NCc3cccc(C)c3)n2)c1 | – | 3.98 µM (active)
CCOC(=O)c1nnn(-c2nonc2N)c1-c1ccc(C)cc1 | -14.1% [at 2.29 µM] | –
O=C(CN(c1ccccc1)S(=O)(=O)c1ccccc1)NCCSCc1ccco1 | – | 14.1 µM (active)
Cc1nc(-c2cccnc2)sc1C(=O)Nc1ccc(Cl)cc1 | – | 14.1 µM (active)
CCOC(=O)C1=C(CSc2nc3ccccc3s2)NC(=O)NC1c1cc(C)ccc1C (stereo not given) | – | 4.47 µM (active)
O=C(NCCc1ccc(O)cc1)c1ccc(Cl)cc1 | 1.62% [at 2.29 µM] | –
Cc1cc(C(=O)C(=O)NC(C)C)c(C)n1-c1ccc([N+](=O)[O-])cc1 | – | inactive
Cc1noc(C)c1-c1cncnc1NCc1ccccc1 | – | 2 µM (active)
Cc1cccc(CNc2nc(-c3cccnc3)nc3ccccc23)c1 | – | 1 µM (active)
O=C(c1ccccc1)c1ccc2n1CC[C@H]2C(=O)O | – | inactive
COc1ccccc1CNc1ncnc2ccc(-c3ccc(N(C)C)cc3)cc12 | – | 2 µM (active)
CC(C)c1ccc(/C=C2\C=C(c3ccc4ccccc4c3)OC2=O)cc1 | -9.49% [at 11.4 µM] | –
NS(=O)(=O)c1ccc(NCc2cnc3ccccc3n2)cc1 | -7.19% [at 11.4 µM] | –
COc1ccc(/C=N/NC(=O)c2cccc([N+](=O)[O-])c2)cc1OS(=O)(=O)c1ccc(C)cc1 | -20.3% [at 2.29 µM] | –
COc1ccccc1-c1cncnc1NCc1cccnc1 | – | 0.501 µM (active)
C[C@@H](C(=O)Nc1ccc2ccccc2c1)[C@H]1C[C@]1(C)[C@H](NC(=O)c1cnccn1)c1ccccc1 | – | 0.631 µM (active)
CCO/C(C)=N/n1c2nc3ccccc3nc2c2c(=O)n(CC(C)C)c(C)nc21 | – | 28.2 µM (active)
COc1ccc(N(CC(=O)NCc2cccc(OC)c2)S(=O)(=O)c2c(C)noc2C)cc1 | – | 1.78 µM (active)
